The source of these data is the supplement of paper PMC12532568.

Structures can show the parent of a compound that is named as a salt.

In this assay the test system is Danio rerio larvae Tg(actc1b:ZsGreen-LC3), 3 dpf. Nature of the assay: LC3 puncta relative area vs vehicle, with NH4Cl (autophagic flux) (log2 fold change); higher = more autophagy. As to conditions: 10 µM; treatment time 16 h; NH4Cl: + 100 mM, 4 h. The procedure: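 Transgenic Tg(actc1b:ZsGreen-map1lc3) zebrafish larvae (2 dpf) were treated for 16 h with Tocris library compounds at 10 µM (n = 12 larvae per compound). Skeletal-muscle LC3 puncta area relative to body area was measured by high-content confocal imaging before and after 4 h of 100 mM NH4Cl (autophagic flux), normalised to vehicle (DMSO), and reported as log2 fold change.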
`c1cc2c(cc1C1CCCCC1)c1c3n2CCNC3CCC1` (stereo not given) [Tetrindole mesylate]: the “LC3 puncta (log2)” value came out at 0.836. As to `NC(=O)OCC(COC(N)=O)c1ccccc1` [Felbamate], the “LC3 puncta (log2)” value is -0.777. With `C=C1C(=O)O[C@H]2[C@H]1CC/C(C)=C/CC[C@@]1(C)O[C@@H]21` [Parthenolide], the “LC3 puncta (log2)” value worked out at 0.46. The figure for `COC(=O)/C=C/c1cc(O)ccc1O` [Methyl 2,5-dihydroxycinnamate] is 0.332; for `CC(CCc1ccc(O)cc1)NCCc1ccc(O)c(O)c1` (stereo not given) [Dobutamine hydrochloride] it is 0.472.

Regarding `CN(C)CCCSC(=N)N` [Dimaprit dihydrochloride], the “LC3 puncta (log2)” value was 0.561. To `CC(Cc1ccc(O)c(O)c1)(NN)C(=O)O` [(S)-(-)-Carbidopa] belongs 0.219; to `CCN(CC)CCOc1ccc(Cc2ccccc2)cc1` [DPPE fumarate], 0.857.

As to `O=C(NCCCN1CCCCCC1)C(c1ccccc1)C1CCCCC1` (stereo not given), the “LC3 puncta (log2)” value was -0.114. To `CC(C)NC[C@H](O)COc1cccc2ccccc12` [(S)-(-)-Propranolol hydrochloride] belongs 1.09. The figure for `CC(N)(Cc1ccc(O)c(O)c1)C(=O)O` (stereo not given) is 0.209; for `COc1ccc([C@@H]2Sc3ccccc3N(CCN(C)C)C(=O)[C@@H]2OC(C)=O)cc1` [Diltiazem hydrochloride] it is 0.194. Turning to `CN(C)CCCn1cc(C2=C(c3c[nH]c4ccccc34)C(=O)NC2=O)c2ccccc21`, the “LC3 puncta (log2)” value worked out at 0.575.

`CN(C)CCCCSC(=N)N`: the “LC3 puncta (log2)” value was 0.383.

Turning to `CNC(=O)c1cc2c(cn1)[nH]c1ccccc12`, the “LC3 puncta (log2)” value turned out to be 0.446.

For `CC(C)CC(NC(=O)OCC1c2ccccc2-c2ccccc21)C(=O)O` (stereo not given), the “LC3 puncta (log2)” value turned out to be 0.569. The figure for `NCC(O)(CS(=O)(=O)O)c1ccc(Cl)cc1` (stereo not given) [2-Hydroxysaclofen] is 0.449.

`COCCOC(=O)C1=C(C)NC(C)=C(C(=O)OC(C)C)C1c1cccc([N+](=O)[O-])c1` (stereo not given) [Nimodipine]: the “LC3 puncta (log2)” value came to 0.885.

Consider `COc1ccccc1N1CCN(CC(O)COc2cccc3ccccc23)CC1` (stereo not given) [Naftopidil dihydrochloride], for which the “LC3 puncta (log2)” value was found to be 0.195.

Consider `CCN(CC)CCOCCOC(=O)C1(c2ccccc2)CCCC1` [Carbetapentane citrate], for which the “LC3 puncta (log2)” value came out at 0.392. The figure for `CC(C)[N+]1(C)[C@@H]2CC[C@H]1C[C@@H](OC(=O)C(CO)c1ccccc1)C2` (stereo not given in full) [Ipratropium bromide] is 0.284; for `CCOC(=O)C1=C(C)NC(C)=C(C(=O)OC)C1c1cccc([N+](=O)[O-])c1` (stereo not given) [Nitrendipine] it is 0.513. On to `CC(C)NC[C@H](O)COc1ccc(CC(N)=O)cc1` [(S)-(-)-Atenolol], for which the “LC3 puncta (log2)” value was determined as 0.611. In the case of `CN1CCN(C2=Cc3ccccc3Oc3ccc(Cl)cc32)CC1`, the “LC3 puncta (log2)” value is 0.934.

For `O=[N+]([O-])c1cccc2c(Br)[nH]nc12` [3-Bromo-7-nitroindazole], the “LC3 puncta (log2)” value is 0.697. The figure for `N=C(N)SCCc1c[nH]cn1` [Imetit dihydrobromide] is 0.713; for `COC(=O)C1=C(C)NC(C)=C(C(=O)OCCSc2ccccc2)C1C` (stereo not given) it is 0.664. The figure for `COc1ccc2[nH]c(I)c(CCNC(C)=O)c2c1` [2-Iodomelatonin] is 0.706; for `CC(=O)N1CCN(C)CC1` [1-Acetyl-4-methylpiperazine hydrochloride] it is 0.372.

With `CNCCCCOc1ccccc1Cc1ccccc1` [Bifemelane], the “LC3 puncta (log2)” value worked out at 0.532. The figure for `CC(C)NC[C@@H](O)COc1cccc2ccccc12` [(R)-(+)-Propranolol hydrochloride] is -0.318; for `CC[C@@H]1C(=O)OC[C@@H]1Cc1cncn1C` [Pilocarpine hydrochloride] it is 0.652. On to `COc1ccccc1N1CCN(CCCCN2C(=O)c3ccccc3C2=O)CC1` [NAN-190 hydrobromide], for which the “LC3 puncta (log2)” value is 0.496. To `CCCCCCN(CCCCCC)C(=O)Cc1c(-c2ccc(F)cc2)[nH]c2ccccc12` belongs 0.295; to `O=C1CC2(CCCC2)CC(=O)N1CCNCC1COc2ccccc2O1` (stereo not given), 0.515; to `O=[N+]([O-])c1cccc2cn[nH]c12` [7-Nitroindazole], 0.507.

For the molecule `Cc1ccc2c(c1)c1c3n2CCNC3CCC1` (stereo not given) [Pirlindole mesylate], the “LC3 puncta (log2)” value was found to be 0.527. To `O=C(O)C=C1CCCc2ccccc2C1O` (stereo not given) belongs -0.285; to `CCCCCCN(CCCCCC)C(=O)Cc1c(-c2ccc(Cl)cc2)[nH]c2ccc(Cl)cc12`, 0.58.

Regarding `O=C(NCCN1CCCCC1)c1ccc(I)cc1` [N-[2-(Piperidinylamino)ethyl]-4-iodobenzamide], the “LC3 puncta (log2)” value came to 0.448.
